One may read the AC50 as the midpoint of the concentration-response curve, whichever way the signal moves.

These results are taken from PubChem BioAssay (EPA / NIEHS).

Structures are written as SMILES. Calls of active or inactive are those of the source. How the source made its calls: active means hit-call score of the fitted dose curve at least 0.9, where 1 is the maximum; inactive means score below 0.9.

What all share (details): mRNA level, 48 h; actives raise or lower the signal
Read-out in test [1]: catalase (CAT), CAT (gene 847)
The test is described as follows: LTEA_HepaRG_CAT: Life Technologies and Expression Analysis (LTEA) Assay for catalase (CAT) using HepaRG (AID 2283452).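 On AC50: TaqMan qRT-PCR signal normalized to ACTB GAPDH and POLR2A housekeeping genes.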 Summed up: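 Differentiated HepaRG cells in serum-free induction medium were dosed 48 h in duplicate, eight half-log concentrations from 100 uM in 0.5% DMSO. Transcript measured by TaqMan qRT-PCR, normalised to ACTB/GAPDH/POLR2A, fitted bidirectionally against DMSO.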

Read-out in test [2]: flavin-containing dimethylaniline monooxygenases 3 (FMO3), FMO3 (gene 2328)
Briefly: LTEA_HepaRG_FMO3: Life Technologies and Expression Analysis (LTEA) Assay for flavin-containing dimethylaniline monooxygenases 3 (FMO3) using HepaRG (AID 2283453).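 On AC50: FMO3 transcript by TaqMan qRT-PCR normalized to ACTB GAPDH and POLR2A.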 An outline of the steps:
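HepaRG, 48 h exposure, 8-pt half-log series from 100 uM, 0.5% DMSO vehicle, duplicates; FMO3 transcript by Fluidigm TaqMan qRT-PCR, housekeeping-normalized; gain/loss fit vs DMSO.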

Read-out in test [3]: Cytochrome P450 (CYP1A1), CYP1A1 (gene 1543)
Briefly: LTEA_HepaRG_CYP1A1: Life Technologies and Expression Analysis (LTEA) Assay for Cytochrome P450 (CYP1A1) using HepaRG (AID 2283454). Summed up:
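HepaRG, 48 h post-plating switched to serum-free induction medium; 8-pt conc-response (top 100 uM, half-log, 0.5% DMSO), duplicates, 48 h. Lysis in RLT, TaqMan qRT-PCR for CYP1A1; gain or loss vs DMSO.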

Read-out in test [4]: CFLAR gene, CFLAR (gene 8837)
Briefly: LTEA_HepaRG_CFLAR: Life Technologies and Expression Analysis (LTEA) Assay for CFLAR gene using HepaRG (AID 2283455). Summed up:
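HepaRG cells were plated for 48 h, switched to serum-free induction medium, then exposed in duplicate for 48 h to 8 concentrations (top 100 uM, half-log steps, 0.5% DMSO). CFLAR mRNA was measured by qRT-PCR, normalized to ACTB, GAPDH and POLR2A.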

Read-out in test [5]: growth arrest and DNA damage 45 (GADD45A), GADD45A (gene 1647)
The test is described as follows: LTEA_HepaRG_GADD45A: Life Technologies and Expression Analysis (LTEA) Assay for growth arrest and DNA damage 45 (GADD45A) using HepaRG (AID 2283458). Summed up:
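Differentiated HepaRG cells were exposed in duplicate for 48 h in serum-free induction medium to 8-point half-log concentrations up to 100 uM in 0.5% DMSO. GADD45A mRNA was measured by TaqMan qRT-PCR, normalized to ACTB, GAPDH and POLR2A, with bidirectional fitting versus DMSO.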

Read-out in test [6]: Forkhead box O3 (FOXO3), FOXO3 (gene 2309)
Briefly: LTEA_HepaRG_FOXO3: Life Technologies and Expression Analysis (LTEA) Assay for Forkhead box O3 (FOXO3) using HepaRG (AID 2283459). An outline of the steps:
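Differentiated human HepaRG cells in serum-free induction medium were exposed in duplicate for 48 h to eight half-log concentrations up to 100 uM in 0.5% DMSO. FOXO3 mRNA was quantified by qRT-PCR, normalized to ACTB, GAPDH and POLR2A, with bidirectional fitting versus DMSO.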

Read-out in test [7]: ABC Transporter (ABCB1), ABCB1 (gene 5243)
Briefly: LTEA_HepaRG_ABCB1: Life Technologies and Expression Analysis (LTEA) Assay for ABC Transporter (ABCB1) using HepaRG (AID 2283460). An outline of the steps: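 Differentiated human HepaRG cells, plated 48 h then switched to serum-free induction medium, were exposed in duplicate to eight half-log concentrations up to 100 uM in 0.5% DMSO for 48 h. ABCB1 mRNA was measured by TaqMan qRT-PCR, normalized to ACTB/GAPDH/POLR2A.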

Read-out in test [8]: growth arrest and DNA damage 45 (GADD45B), GADD45B (gene 4616)
Briefly: LTEA_HepaRG_GADD45B: Life Technologies and Expression Analysis (LTEA) Assay for growth arrest and DNA damage 45 (GADD45B) using HepaRG (AID 2283461). An outline of the steps:
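HepaRG, ~100,000 cells/well, 48 h plating; serum-free induction medium; cpd 100 uM top, half-log x8, 0.5% DMSO, duplicate, 48 h; lysis in RLT, RNA isolation, qRT-PCR; norm ACTB/GAPDH/POLR2A; bidirectional fit vs DMSO.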

Take `CCOP(=O)(OCC)Oc1cc(C)nc(C(C)C)n1`: the outcome in test [1], in test [2], in test [4], in test [5], in test [6] and in test [7] was inactive. The molecule was called inactive in test [8]. For the same molecule, the AC50 in test [3] was 50.2 µM (active).
On to `CC[C@H](C)[C@H]1O[C@]2(C=C[C@@H]1C)C[C@@H]1C[C@@H](C/C=C(\C)[C@@H](O[C@H]3C[C@H](OC)[C@@H](O[C@H]4C[C@H](OC)[C@@H](NC)[C@H](C)O4)[C@H](C)O3)[C@@H](C)/C=C/C=C3\CO[C@@H]4[C@H](O)C(C)=C[C@@H](C(=O)O1)[C@]34O)O2`, for which the AC50 is 12.7 µM (active) in test [1]; 15.5 µM (active) in test [2]; 13.4 µM (active) in test [3]; 16.9 µM (active) in test [4]; 23 µM (active) in test [7]; 50 µM (active) in test [8]. In addition, the molecule was called inactive in test [5] and in test [6].
In the case of `S=C1NCCN1`, the molecule was classed as inactive in test [1], in test [2], in test [3], in test [4], in test [5] and in test [6]. The molecule was called inactive in test [7] and in test [8].
On to `CCc1cccc(CC)c1N(COC)C(=O)CCl`, for which the molecule was called inactive in test [1], in test [2], in test [4], in test [5], in test [6] and in test [7]. Also, the call in test [8] was inactive. Further, the half-maximal activity concentration (AC50) in test [3] was 50 µM (active).
Regarding `CN(C)C(=O)Nc1cccc(C(F)(F)F)c1`, the call in test [1], in test [2], in test [4], in test [6], in test [7] and in test [8] was inactive. Besides, the results for the half-maximal activity concentration (AC50) in test [3] and in test [5] were 24.7 µM (active) and 79.2 µM (active), respectively.
Regarding `C[N+]1(C)CCCCC1`, the molecule was called inactive in test [1], in test [2], in test [4], in test [5], in test [6] and in test [7]. For the same molecule, in test [8], the result was inactive. Moreover, in test [3], the AC50 is 50 µM (active).
On to `COP(=O)(NC(C)=O)SC` (configuration not stated), for which the result in test [1], in test [2], in test [3], in test [4], in test [5] and in test [6] was inactive. Besides, the result in test [7] and in test [8] was inactive.
As to `O=[N+]([O-])c1cc(C(F)(F)F)c(Cl)c([N+](=O)[O-])c1Nc1ncc(C(F)(F)F)cc1Cl`, the AC50 in test [1] was 29.2 µM (active); in test [2] it was 27.7 µM (active); in test [3], 9.68 µM (active); in test [4], 40.9 µM (active); in test [5] it was 33.6 µM (active); in test [6] it was 35.6 µM (active). Besides, the molecule was classed as inactive in test [7] and in test [8].
As for `CCCCOC(=O)[C@@H](C)Oc1ccc(Oc2ccc(C#N)cc2F)cc1`, the molecule was classed as inactive in test [1], in test [2], in test [4], in test [5], in test [6] and in test [7]. The outcome in test [8] was inactive. In addition, in test [3], the half-maximal activity concentration (AC50) was 23.3 µM (active).
As to `O=c1ccc(=O)[nH][nH]1`, the molecule was called inactive in test [1], in test [2], in test [3], in test [4], in test [5] and in test [6]. Also, the molecule was called inactive in test [7] and in test [8].
As to `CCc1cccc(C)c1N(C(=O)CCl)C(C)COC` (configuration not stated), the molecule was called inactive in test [1], in test [2], in test [4], in test [5], in test [6] and in test [7]. Also, the molecule was called inactive in test [8]. The AC50 in test [3] was 62.6 µM (active).
For `C[Si](Cn1cncn1)(c1ccc(F)cc1)c1ccc(F)cc1`, the AC50 was 50 µM (active) in test [1], 37.5 µM (active) in test [2], 5.08 µM (active) in test [3] and 50 µM (active) in test [4]. The molecule was classed as inactive in test [5], in test [6], in test [7] and in test [8].
For the molecule `CCOP(=S)(OCC)Oc1ccc([N+](=O)[O-])cc1`, the call in test [1], in test [2], in test [4], in test [5], in test [6] and in test [7] was inactive. Also, the call in test [8] was inactive. For the same molecule, the half-maximal activity concentration (AC50) in test [3] is 15.4 µM (active).
On to `CCOP(=O)(SC(C)CC)N1CCSC1=O` (configuration not stated), for which the call in test [1], in test [2], in test [3], in test [4], in test [5] and in test [6] was inactive. Also, the result in test [7] and in test [8] was inactive.
